HT1080-NT tox – qHTS for induction of synthetic lethality in tumor cells producing 2HG: qHTS for the HT-1080-NT fibrosarcoma cell line. HT-1080-NT fibrosarcoma viability, CellTiter-Glo ATP luminescence, 48 h. Potency, µM (titrated, usually from 46.1 µM), for the others: at the highest dose activity, negative = less viability, usual class: cytotoxic. 360,000 compounds, 1.6% hits. AID 686970, 2013;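 further: NT is the 2HG producing partner of a matched IDH1 knockdown line; 0% = DMSO-treated cells and -100% = media-only wells without cells; nearly all actives have a fitted effect of over 55% in size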
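Luminescent CellTiter-Glo readout after 48 hours of compound exposure at 37 degrees C defined viability of HT-1080-NT cells. Activity was normalized to DMSO wells and cell-free media wells; concentration-response curves were fitted and assigned curve classes.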
KB-3-1 cytotox – qHTS assay for MDR1-selective chemotherapeutics: Primary screen using the parental adenocarcinoma cell KB-3-1. AID 1347075, 2019. KB-3-1 viability, CellTiter-Glo ATP luminescence, 72 h. 400,000 compounds, 1.4% hits. Potency, µM (titrated, usually from 46.1 µM), usual class: cytotoxic; further: on the % scale 0 is the no-effect control and ±100 the full control effect; nearly all actives have a fitted effect of over 60% in size
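Parental KB-3-1 viability, qHTS format: 72 h compound exposure, 37 °C; CellTiter-Glo; media-only wells and DMSO plates as controls; concentration-effect fits on corrected data.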
KB-V1 MDR tox – qHTS assay for MDR1-selective chemotherapeutics: Primary screen using the drug-selected MDR subline cells KB-V1; AID 1347076, 2019; KB-V1 MDR cells viability, CellTiter-Glo, 72 h; 400,000 compounds, 3.4% hits; Potency, µM (titrated, usually from 46.1 µM), hits mostly cytotoxic; further: on the % scale 0 is the no-effect control and ±100 the full control effect; nearly all actives have a fitted effect of over 60% in size
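KB-V1 MDR subline cells in DMEM (phenol-red free, 10% FBS) exposed to compounds in qHTS concentration series for 72 h at 37 degrees C. Viability read by CellTiter-Glo luminescence; concentration-effect curves fitted after normalization and correction.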
SW480 rereplic – A quantitative high throughput screen for small molecules that induce DNA re-replication in SW480 colon adenocarcinoma cells; 340,000 compounds, 1.8% hits; Potency, µM (series often up to 46.1 µM), inactives show top-dose re-replication activation, actives largely listed as activators; SW480 DNA re-replication, Hoechst DNA content imaging, 48 h; further: % of control where 0% means no effect; nearly all actives have a fitted effect of over 55% in size
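Hoechst fluorescence of nuclei (405 nm excitation, 500-530 nm emission) measured by plate-scanning imager after 48 hr compound exposure at 37 C; re-replication scored as increased number of nuclei with elevated intensity.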
HT1080 IDH1KD tx – qHTS for induction of synthetic lethality in tumor cells producing 2HG: qHTS for the HT-1080-IDH1KD cell line; HT-1080 IDH1 knockdown viability, ATP luminescence, 48 h; AID 686971, 2013; 360,000 compounds, 2% hits; Potency, µM (doses to about 46.1 µM), without a hit: at the top dose activity, negative = toxicity, most hits filed as cytotoxic;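 further: 0% = DMSO wells and -100% = cell-free medium wells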
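Luminescent ATP read-out (CellTiter-Glo, 10 min at room temperature) after 48 h compound exposure at 37 °C gave viability of IDH1-knockdown HT-1080 cells. Activity was normalised to DMSO and cell-free wells, then fitted as concentration-response curves.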
MCF10A rerep – A quantitative high throughput screen for small molecules that induce DNA re-replication in MCF 10a normal breast cells | MCF 10A DNA re-replication, Hoechst nuclear intensity, 48 h | Potency, µM (top dose mostly 46.1 µM), for inactives: at the highest dose activity, positive = re-replication, most hits filed as activators | 350,000 compounds, 2.9% hits; further: % of control where 0% means no effect; nearly all actives have a fitted effect of over 50% in size
The depositor's hits bear a star; i = inactive; u = inconclusive; x = no result shown. In the library only some 8% were active in any assay of this set; here they are far more common. The call rests on the fitted dose curve; in most records, active means well fitted curve in the direction sought with a large enough effect; inconclusive means small, poorly fitted or top-dose-only effect, or another doubt; inactive means no such curve, though single readings can be large; an effect the other way counts as inactive or inconclusive. Potency means the concentration at half of the fitted maximal effect.

SMILES | HT1080-NT tox | KB-3-1 cytotox | KB-V1 MDR tox | SW480 rereplic | HT1080 IDH1KD tx | MCF10A rerep
COc1ccc2oc(C(=O)NC(C)c3ccccn3)c(C)c2c1 (configuration not stated) | -2.5% | i | i | -8.8% | 0.0% | 2.7%
Cc1ccc(C(=O)Nc2nnc(CC(=O)N/N=C/c3ccncc3)s2)cc1 | 6.0% | i | i | 20.6µM* | 1.8% | 0.1%
CCCCC(=O)OC1CCC2C3CCc4cc(O)ccc4C3CC[C@]12C (some centres not stated) | x | x | x | 2.6% | x | 18.8µM*
Nc1c(-c2cccc(Cl)c2)cnn1-c1cccc(C(F)(F)F)c1 | u | u | 20.6µM* | 3.3% | -28.3% | 10.8%
CCN1/C(=C/c2ccc3cccc(C)c3[n+]2CC)Sc2ccccc21 | u | u | i | 1.9% | 3.16µM* | 17.8%
Cc1cccc2c1NC(=O)C21N2CCCC2C(C(=O)c2ccc3ccccc3c2)C12C(=O)Nc1ccccc12 (configuration not stated) | -10.0% | u | i | u | -3.7% | u
CCOC(=O)n1c(=O)n(Cc2ccc(OC)cc2)c2ccccc21 | 14.6µM* | 16.4µM* | u | u | u | 0.0%
Cc1ccc(C(=O)NNc2cc(N3CCCC3)nc(N3CCCC3)n2)cc1 | 6.2% | i | 1.46µM* | 10.0% | 3.2% | 18.9%
COc1ccc(/C=c2\s/c(=C/C(=O)c3ccc(C)cc3)[nH]c2=O)c(OC)c1 | -0.5% | i | i | u | -4.8% | 4.11µM*
Cc1cc(C)c(/C=C(\C#N)S(=O)(=O)c2ccccc2)[nH]1 | 1.0% | i | u | 0.0% | -11.2% | 18.4µM*
CCCCCCCCCCS(=O)(=O)N/N=C/c1ccc(O)cc1 | u | i | i | -2.9% | u | 0.8%
CCOC(=O)/C(C#N)=C/c1cn(CCOc2ccc(OC)cc2)c2ccccc12 | -6.2% | i | i | 4.1% | -2.9% | 16.4µM*
CC(=O)c1cccc(NC(=O)C(C)n2c(=O)cc(-c3ccccc3)c3c(C)nn(C)c32)c1 (configuration not stated) | x | i | i | x | x | x
Cc1cccc(N2CCN(C(=O)c3ccc4[nH]c(C)c(C)c4c3)CC2)c1C | u | 25.9µM* | 2.31µM* | 3.26µM* | 3.66µM* | 2.31µM*
CCn1c(C(=O)NCCCN2CCc3ccccc3C2)cc2sccc21 | 20µM* | i | 9.2µM* | u | u | 6.4%
COc1ccc(/C=C/c2ccncc2)cc1OC | 13.7% | i | i | -11.4% | 5.6% | 4.3%
CN(C)CCN1C(=O)c2cccc3cc([N+](=O)[O-])cc(c23)C1=O | 10.3µM* | 8.2µM* | 2.59µM* | 1.46µM* | 13µM* | u
CC1CCCC(C)N1C(=O)CSc1nnc(COc2cccc3cccnc23)o1 (configuration not stated) | 15.5% | i | u | 4.11µM* | 11.9% | u
Cc1ccc(NC(=O)Cc2noc3ccccc23)c(C)c1 | 23.2% | i | i | -2.0% | 20.2% | 0.6%

Screening data deposited in PubChem BioAssay by National Center for Advancing Translational Sciences (NCATS).
